Shown are actives, neighbours in structure and some others; about 5.2% of the full set was active somewhere.
Coupling enz = qHTS Assay for Inhibitors of Fructose-1,6-bisphosphate Aldolase from Giardia Lamblia: Coupling assay counterscreen; coupling enzyme system counterscreen, AmpLite Red fluorescence; AID 2472, 2010; activity change, negative = inhibition, % at 58.2 µM, hits read low; 290,000 compounds, 0.67% hits; in the data active means activity change below about -30%
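Fluorescence at 525 nm excitation and 598 nm emission measured inhibition of the coupled detection system without aldolase. Compounds (at 57.5 uM final) were preincubated 10 min at room temperature with coupling enzyme reagent before a 20 min substrate/AmpLite Red step.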
Tau fibril FP = qHTS for Inhibitors of Tau Fibril Formation, Fluorescence Polarization. 280,000 compounds, 0.39% hits. Microtubule-associated protein tau (Homo sapiens), P10636. AID 1468, 2008. Potency, µM (titrated, usually from 57.7 µM), hits mostly inhibitors. K18 P301L tau heparin fibrillization, Alexa594 FP, 6 h; further: nearly all actives have a fitted effect of over 55% in size
Target sequence (P10636 561-689 P618L limits assumed): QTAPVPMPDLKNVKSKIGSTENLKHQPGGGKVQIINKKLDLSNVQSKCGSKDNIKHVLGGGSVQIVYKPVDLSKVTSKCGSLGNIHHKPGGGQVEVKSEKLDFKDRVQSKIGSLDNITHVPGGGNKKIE
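Heparin (20 uM) drove fibril formation of recombinant tau K18 P301L, 15 uM unlabeled with 0.24 uM Alexa 594 label, for 6 hr at 37 C in 100 mM sodium acetate pH 7. Fluorescence polarization (555/632 nm) read 1 hr after 30 uM ThT.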
Tau ThT inhib = qHTS for Inhibitors of Tau Fibril Formation, Thioflavin T Binding. 270,000 compounds, 2.1% hits. Microtubule-associated protein tau (Homo sapiens), P10636. AID 1460, 2008. Potency, µM (highest dose often 57.4 µM), usual class: inhibitors. recombinant tau K18 P301L, heparin-induced fibrillization, ThT fluorescence; further: nearly all actives have a fitted effect of over 55% in size
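In this qHTS, human K18 P301L tau is incubated with compound and heparin for 6 hr at 37 C, and Thioflavin T fluorescence then reports fibril load.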
Sfp PPTase inh = qHTS Assay for Inhibitors of Bacillus subtilis Sfp phosphopantetheinyl transferase (PPTase). 4'-phosphopantetheinyl transferase ffp (Bacillus subtilis), Q9F4F7. Biochemical Sfp PPTase activity, qHTS. Potency, µM, hits mostly inhibitors. 310,000 compounds, 3.5% hits. AID 1490, 2009;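 further: the enzyme is Sfp with the accession as filed and its product quenches rhodamine fluorescence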
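Reaction rates are the 30-min fluorescence difference (ex 525, em 598 nm) in wells containing 15 nM Sfp, 5 uM rhodamine-CoA and 12.5 uM BHQ-2-YbbR at pH 7.6 with 10 mM MgCl2.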
Tau fluor counter = Counterscreen qHTS for Inhibitors of Tau Fibril Formation, Fluorescence Polarization | tau K18 P301L (four-repeat tau fragment) Alexa594 fluorescence, heparin fibrillization | Potency, µM (series often up to 57.7 µM) | 280,000 compounds, 0.93% hits | AID 1463, 2008; further: nearly all actives have a fitted effect of over 55% in size
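Human K18 P301L tau (15 uM unlabeled plus 0.24 uM Alexa 594-labeled, final) in 100 mM sodium acetate pH 7 was mixed with compound and 20 uM heparin and incubated 6 hr at 37 C.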
Numbers stand for hits; . = inactive; ? = inconclusive; / = no result shown; [ ] = dose if it differs, or a comment. Unless noted, the call rests on the fitted dose curve; in most records, active means well fitted curve in the direction sought with a large enough effect; inconclusive means small, poorly fitted or top-dose-only effect, or another doubt; inactive means no such curve, though single readings can be large; an effect the other way counts as inactive or inconclusive.

SMILES	Coupling enz	Tau fibril FP	Tau ThT inhib	Sfp PPTase inh	Tau fluor counter
Oc1cc(Br)ccc1C=Nc1ccc(N2CCCCC2)cc1	.	.	14µM	.	?
CCOC(=O)/C=C/C(=O)OCC(=O)Nc1ccc(OC)c(Cl)c1	.	.	?	.	.
CCn1c2ccc(Cl)cc2c2nc3ccccc3nc21	.	.	16µM	.	.
COc1ccccc1/C=C/c1nc2ccccc2n1C(C)C	/	.	?	/	.
CCCCOc1ccc(C(=O)NCC2(N3CCN(C)CC3)CCCCC2)cc1	/	.	.	/	.
Cc1ccc2[nH]c(=O)c(CN(CCc3ccccc3)C(c3nnnn3Cc3ccco3)C(C)C)cc2c1 (stereo not drawn)	.	.[0.0958 µM]	/	17.8µM	.[0.0958 µM]
Cc1ccc(NC(=O)c2sc3nc(-c4ccncc4)ccc3c2N)cc1	/	.	?	/	.
CC1=C(C(=O)Nc2ccc(C)cc2C)C(CC(C)C)n2nc(SCc3ccccc3C)nc2N1 (stereo not drawn)	/	.	.	/	.
O=C(NC(=S)Nc1cccc([N+](=O)[O-])c1)c1ccccc1	.	?	?	45µM	.
CCN(CC)S(=O)(=O)c1ccc(NC(=O)C2c3ccccc3Oc3ccccc32)cc1	.	28µM	.	.	?
CCCc1ccc(Oc2cn[nH]c2-c2ccc(O)cc2O)cc1	.	?	?	.	6.3µM[quencher]
CNc1ccc(Br)cc(C(=O)/C=C/c2cccc(Cl)c2Cl)c1=O	.	?	7.1µM	22µM	?
CSc1n[nH]c2nc3c(c(=O)n12)C1(CCCCC1)Cc1ccccc1-3	.	.	.	18µM	?
CCOc1ccc(-n2c(SCC(=O)N3CCCCCC3)nc3c([nH]c4ccccc43)c2=O)cc1	/	.	.	/	.
CC(C)=NO[C@@H](C)c1cc(-c2c(C)cc(C)cc2C)no1	.	.[11.6 µM]	.[11.5 µM]	.	.[11.6 µM]
C=CCNC(=O)c1nc2ccccc2s1	.	.	.	.	.
COc1cc(C2C(C(=O)OC(C)C)=C(C)Nc3[nH]c(=O)[nH]c(=O)c32)ccc1O (stereo not drawn)	.	.	.	.	.
CCc1ccc2oc(-c3cc(NC(=O)c4cccs4)ccc3Cl)nc2c1	/	13µM	.	/	?
CCOC(=O)C1=C(C)N(c2ccc(OC)cc2)C(=O)/C1=C\c1ccc(O)c(OCC)c1	.	?	25µM	20µM	?
COc1ccc2c(c1OC)CN(C)CCc1cc3c(cc1C(O)C2)OCO3 (stereo not drawn)	.	.	.	.	.
O=c1cnc2cnc(N3CCNCC3)nc2n1Cc1cccs1	.	/	/	.	/
CC(=O)c1cc2c(cc1NC(=O)CCC1CCCC1)OCO2	.	.	.	.	.
O=c1[nH]c(C(F)(F)F)nc2ccc3ccccc3c12	.	/	/	.	/
CCN(CC)S(=O)(=O)c1ccc2[nH]cc(C(=O)NCCC3=CCCCC3)c(=O)c2c1	.	11µM	.	.	?
COc1ccc(CNc2oc(/C=C/c3cccc(OC)c3)nc2C#N)cc1	/	?	?	/	6.3µM[quencher]
SMILES	Coupling enz	Tau fibril FP	Tau ThT inhib	Sfp PPTase inh	Tau fluor counter
CCn1c2ccc(OC)cc2c2nc3ccccc3nc21	.	.	.	.	.
Cc1cc2nc(C)c(=O)n(C)c2cc1C	.	.	.	.	.
O=[N+]([O-])c1ccc(-c2ccc(/C=N/Nc3nc(NCc4ccccc4)nc(N4CCOCC4)n3)o2)cc1	.	?	2.82µM	.	?
CC(=O)C1=C(C)NC(SCc2cccc3ccccc23)=C(C#N)C1c1ccco1 (stereo not drawn)	.	?	.	50µM	?
CCN(CC)c1ccc2nc3c(=O)n(C)c(=O)n(C)c3nc2c1	/	?	15.8µM	/	?
CCOc1ccc(/C=N/n2c(COc3ccccc3)n[nH]c2=S)cc1OC	.	/	/	56.2µM	/
Cn1c(=O)n2n(c1=O)[C@H]1[C@H](O)[C@H]3O[C@@H]3/C(=N/OC[C@@H](O)COCc3ccco3)[C@@H]1CC2	.	.[11.6 µM]	.[11.5 µM]	.	.[11.6 µM]
O=C1CCCc2c1cc(C(=O)NCc1ccco1)c(=O)n2-c1ccc(Cl)cc1	.	.	.	56.2µM	.
Cc1cc(N2CCCCC2)nc2ccc(NC(=O)c3ccc(Br)o3)cc12	.	?	8.91µM	.	25.1µM[quencher]
COc1ccc(-c2cc(C3C4C=CCCC4(C)C(=O)N3Cc3ccccc3)ccc2F)cc1OC (stereo not drawn)	.	/	/	?	/
C/C(CCC(C)C)=N\Nc1cc(C)c2ccccc2n1	.	.	?	28µM	.
NNc1nccc(Nc2ccccc2C(=O)O)n1	.	.	?	50µM	.
COc1ccc(OC)c(-c2ccc(C(=O)O)o2)c1	.	.	?	.	.
CC(=O)c1cccc(NC(=O)/C=C/c2ccc([N+](=O)[O-])s2)c1	.	?	4µM	.	?
COC(=O)C1=C(O)/C(=C\c2ccc(CNC(=O)C(=O)Nc3ccc(C)c(C)c3)o2)N=C1C	.	.	?	?	?
CCc1ccc(CN(Cc2ccco2)c2cnc(S(C)(=O)=O)nc2C(=O)Nc2ccccc2Cl)cc1	/	.	.	/	.
C[C@@H](C(=O)N[C@@H](CO)Cc1ccccc1)[C@H]1C[C@]1(C)[C@H](NC(=O)OCc1ccccc1)c1ccccc1	.	.	.	.	.
O=C(NC(=S)Nc1cc(C(F)(F)F)ccc1Cl)c1ccccc1	.	.	.	.	.
CCOc1ccc(NC(=O)CN2C(=O)C(c3ccccc3)=NC23CCC(C)CC3)cc1 (stereo not drawn)	/	.	.	/	.
CCC1CN(C(=O)N2CCC(C(=O)N3CCN(c4ccc(F)cc4)CC3)CC2)c2ccccc2O1 (stereo not drawn)	/	.	.	/	2.5µM[quencher]
CC1(C)CC(=O)C2=C(C1)OC1=C(C(=O)CC(C)(C)C1)C2c1ccc(O)cc1O	.	.	?	7.9µM	.
COc1cccc(=O)c2c(C)n(-c3cc(C)cc(C)c3)c(C)c12	.	?	28µM	.	.
COc1ccc2nc(NC(=O)Nc3ccccc3)sc2c1	.	.	?	.	?
COc1ccc(C(=O)NCC(c2ccc(N(C)C)cc2)N2CCc3ccccc32)cc1OC (stereo not drawn)	/	.	?	/	?
CCCC12CN3CC(C)(CN(C1)C3c1ccc(CC)cc1)C2=O (stereo not drawn)	/	.	.	/	.
c1ccc(CNc2cc(-c3ccoc3)ncn2)cc1	.	/	/	32µM	/
COc1ccccc1NC(=O)c1sc2ncn(Cc3ccccc3Cl)c(=O)c2c1C	/	.	.	/	.
CC[n+]1c(/C=C/C=C/N(C(C)=O)c2ccccc2)sc2cc(OC)ccc21	.	.	13µM	45µM	4µM[fluorescent]
CCOC(=O)C1CCN(C2=C(NS(=O)(=O)c3ccc(Cl)cc3)C(=O)c3ccccc3C2=O)CC1	.	.	?	.	?
COC(=O)N/N=C/c1cn(CCOc2ccccc2)c2ccccc12	.	?	?	.	?

Bioassay records (PubChem BioAssay)
